Experimental findings from ChEMBL document CHEMBL1157539, “Thousands of chemical starting points for antimalarial lead identification” (Nature, 2010) are described below.

Molecules are shown by their SMILES.

Holding throughout (format): functional
Experiment [1] relates to Plasmodium falciparum. The experiment is described as follows: GSK_TCMDC: Inhibition of Plasmodium falciparum 3D7 in whole red blood cells, using parasite LDH activity as an index of growth. Test compounds present at 2uM.
The test system of experiment [2] is Plasmodium falciparum. The experiment is described as follows: GSK_TCMDC: Inhibition of Plasmodium falciparum Dd2 in whole red blood cells, using parasite LDH activity as an index of growth. Test compounds present at 2uM.
Another experiment relates to HepG2. In words: GSK_TCMDC: Percent inhibition of human HepG2 cell line. Test compounds present at 10uM.

In the case of `O=C(Nc1ccc(Cl)cn1)c1sc2ccccc2c1O`, the Inhibition in the experiment on Plasmodium falciparum [1] stood at 99%; in the experiment on Plasmodium falciparum [2], 18%; in the experiment with HepG2, 2%.
For `Cc1ccc(C(=O)Nc2ccc(Cl)c(N3CCN(CCc4ccccc4)CC3)c2)cc1.O=C(O)C(F)(F)F` the same measures were 90%, 14% and 17%.
For `CC(C)C[C@H](NC(=O)c1cc(-c2ccc(F)cc2)no1)C(=O)O.CC(C)C[C@H](NC(=O)c1conc1-c1ccc(F)cc1)C(=O)O` the same measures were 82%, 4% and 7%.
For `COc1ccc(CNCc2ccccc2)cc1-c1ccc(S(=O)(=O)NCCN2CCCC2)cc1.O=C(O)C(F)(F)F` the same measures were 96%, 39% and 38%.
For the compound `CCOc1cc(CC)ccc1C1CCN(CCN2CCC(NC(=O)c3ccc(-c4ccc(C(C)=O)cc4)cc3)CC2)CC1`, the Inhibition is 100% in the experiment on Plasmodium falciparum [1], 8% in the experiment on Plasmodium falciparum [2] and 25% in the experiment on HepG2.
As for `CN1CCCC1CCNCc1cccc(-c2cnc(N(C)C3CCCCC3)nc2)c1` (centres undefined), the Inhibition in the experiment with Plasmodium falciparum [1] was determined as 99%; with Plasmodium falciparum [2], 95%; in the experiment on HepG2 it was 98%.
With `COc1cccc2c(NN=Cc3ccccc3F)ccnc12`, the Inhibition came to 96% with Plasmodium falciparum [1], 37% in the experiment on Plasmodium falciparum [2] and 6% in the experiment on HepG2.
On to `CNC(=O)C1Cc2c([nH]c3c(C)cccc23)C2(N1)C(=O)Nc1ccc(OC(F)(F)F)cc12` (centres undefined), for which the Inhibition in the experiment with Plasmodium falciparum [1] was 100%; in the experiment with Plasmodium falciparum [2], 50%; in the experiment on HepG2, 0%.
As for `Fc1ccc(OC2CN(c3nccc(NCc4ccccc4Cl)n3)C2)cc1`, the Inhibition in the experiment on Plasmodium falciparum [1] was determined as 98%; in the experiment with Plasmodium falciparum [2], 99%; in the experiment on HepG2, 0%.
For `Cc1ccccc1CNC(=O)Nc1cccc(-c2csc(NC(=N)N)n2)c1` the same measures were 99%, 14% and 2%.
On to `Cc1cc(N2CCCC2)nc(Nc2ccc(NC(=O)C(C)Oc3ccccc3)cc2)n1` (centres undefined), for which the Inhibition in the experiment on Plasmodium falciparum [1] was found to be 100%; in the experiment on Plasmodium falciparum [2] it was 58%; in the experiment with HepG2, 42%.
As to `CC(=O)Nc1ncc(C(=O)Nc2cccc(-c3ccc(-c4nc5cc(C(F)(F)F)ccc5[nH]4)cc3)c2)s1`, the Inhibition in the experiment on Plasmodium falciparum [1] was determined as 100%; with Plasmodium falciparum [2], 94%; with HepG2, 83%.
As for `Cc1ccc(CON2C(N)=NC(N)=NC2(C)C)c(Cl)c1.Cc1ccc(CON2C(N)=NC(N)=NC2(C)C)cc1Cl`, the Inhibition worked out at 91% in the experiment on Plasmodium falciparum [1], 96% in the experiment with Plasmodium falciparum [2] and 67% in the experiment on HepG2.
On the same counts, the results for `Cc1cc(NC(=O)CCN2CCN(c3cccc(Cl)c3Cl)CC2)ccc1N1CCN(C(C)C)CC1.Cl` are 99%, 8% and 82%.
As to `COc1ccc2nccc([C@@H](O)CN3CCC(NCc4ccc5c(c4)sc(=O)n5C)CC3)c2c1.O=C(O)C(=O)O`, the Inhibition in the experiment with Plasmodium falciparum [1] worked out at 100%; in the experiment on Plasmodium falciparum [2], 72%; in the experiment with HepG2, 10%.
On the same counts, the results for `CN1CCN(Cc2cccc(-c3ccc4c(Nc5ccc(Oc6cccnc6)cc5)ccnc4c3)c2)CC1` are 100%, 100% and 15%.
On the same counts, the results for `NC(=O)c1ccccc1OCC(=O)Nc1cccc(-c2ccc(-c3nc4cc(C(F)(F)F)ccc4[nH]3)cc2)c1` are 92%, 17% and 58%.
For `O=C(O)C(F)(F)F.OCCN1CCN(Cc2cccc(-c3ccc(-c4nc5cc(C(F)(F)F)ccc5[nH]4)cc3)c2)CC1` the same measures were 100%, 85% and 19%.
For the compound `O=C(O)c1cccnc1Sc1ccc(Cl)cc1`, the Inhibition is given as 100% in the experiment with Plasmodium falciparum [1], 4% in the experiment with Plasmodium falciparum [2] and 5% with HepG2.
On the same counts, the results for `CC(C)CNCc1ccc(-c2ccc(CN(CCCN3CCN(C)CC3)C(=O)CCC3CCCC3)cc2)cc1.O=C(O)C(F)(F)F` are 96%, 87% and 50%.
On the same counts, the results for `O=C(/C=C/c1ccc(Cl)c(Cl)c1)NCCCCCN1CCC(NC(=O)Nc2cccc(F)c2)CC1` are 100%, 6% and 30%.
For `COc1ccc(CCn2c(=N)c(C(=O)NC3CCCC3)cc3c(=O)n4ccccc4nc32)cc1` the same measures were 99%, 34% and 11%.
Take `COC(=O)c1ccc2nc(-c3ccc(/C=C/C(=O)NC4CCN(Cc5ccccc5)CC4)cc3)[nH]c2c1`: the Inhibition with Plasmodium falciparum [1] was found to be 100%; in the experiment on Plasmodium falciparum [2] it was 88%; in the experiment with HepG2 it was 12%.

What is called Inhibition is the relative decrease from the control value, in per cent.
